Among the data in PubChem BioAssay AID588727 (Southern Research Specialized Biocontainment Screening …, 2011) are inhibition values, retold here.

Out of some 350,000 compounds screened, about 450 (0.13%) were called active. How the calls were made is not given here. Only a sample is shown. Entries with a potency or affinity are not part of this list.

This assay is described as follows: inhibitors of VEEV TC-83 cytopathic effect, confirmation, Vero cells (AID 588727). Conditions: VEEV TC-83 cytopathic effect inhibition, at 20 µM; stronger effect = higher value unless noted. A general note: Cytopathic effects are the visible damage that an infection or toxin causes in cultured cells.
By inhibition is commonly meant the share of the control response that was lost under treatment. Turning to `Cc1ccc(NC(=O)C2CC(=O)N(c3ccc4c(c3)OCCO4)C2)nc1` (stereo unspecified), the inhibition was 0.81% (inactive).

As for `COc1ccc(NC(=O)c2cc(S(=O)(=O)Nc3ccc(OC)cc3)cs2)cc1`, the inhibition was 1.17% (inactive).

In the case of `O=C1CCc2cc(S(=O)(=O)N3CCC(C(=O)NC4CCCCCCC4)CC3)ccc2N1`, the inhibition was 0.11% (inactive).

Consider `CC1CCCCN1C(=O)CSc1nc(N)cc(=O)[nH]1` (stereo unspecified), for which the inhibition is 0.79% (inactive).

On to `COC(=O)Cc1ccc(NC(=S)NCCSc2ccc(C)cc2)cc1`, for which the inhibition is 0.04% (inactive).

`CCOC(=O)c1cnc(N2CCOCC2)[nH]c1=O`: the inhibition result was “inactive”.

Regarding `O=c1ccc(Cl)cn1Cc1ccccc1F`, the inhibition was 0.68% (inactive).

Turning to `CCCNC(=O)CSc1nnc(NC(=O)C2CC(=O)N(c3ccccc3OC)C2)s1` (stereo unspecified), the inhibition was 0.13% (inactive).

On to `Nc1nc(NCCO)nc(NC2CCCCC2)c1[N+](=O)[O-]`, for which the inhibition was 3.17% (inactive).

Consider `CN(C)CCCNc1nc(N)c([N+](=O)[O-])c(NC2CCCCC2)n1`, for which the inhibition is 1.04% (inactive).

With `OCC1CCCCN1C(=S)NCc1ccco1` (stereo unspecified), the inhibition was 2.33% (inactive).

With `O=C(NNC(=O)c1ccc2ccccc2c1)c1cccc(F)c1`, the inhibition was 0.5% (inactive).

On to `COc1ccccc1NS(=O)(=O)c1ccc(C(=O)N2CCN(c3ccccn3)CC2)cc1`, for which the inhibition is 12.1% (inactive).

For the compound `COc1cc2cc(CN(CCO)S(=O)(=O)c3ccccc3)c(=O)[nH]c2cc1OC`, the inhibition was 2.19% (inactive).

As for `CCOC(=O)C(CC)n1cnc2sc3c(c2c1=O)CCC3` (stereo unspecified), the inhibition is 2.46% (inactive).

As for `COc1ccc(/C=C/C(=O)c2cc(Cl)cc(Cl)c2O)c(OC)c1`, the inhibition is 0.43% (inactive).

For `CCc1ccc(/C=C/C(=O)c2cc(Br)ccc(=O)c2O)cc1`, the inhibition was 2.12% (inactive).

On to `CN(C)/C=C/C(=O)/C=C/c1ccc(Cl)cc1Cl`, for which the inhibition result is “inactive”.

Take `CCNc1ccc(Br)cc(C(=O)/C=C/c2ccccc2Cl)c1=O`: the inhibition was 2.29% (inactive).

For the compound `CC(=O)Nc1ccc(S(=O)(=O)Nc2ccc3c(c2)OCO3)cc1`, the inhibition entry is “inactive”.

Consider `Cc1ccc(-c2cc(C(=O)NCCCn3ccnc3)c3ccccc3n2)s1`, for which the inhibition was 10.3% (inactive).

Consider `CC(OC(=O)Cn1cnc2ccccc2c1=O)C(=O)N(C)c1ccccc1` (stereo unspecified), for which the inhibition is 1.86% (inactive).

Consider `Cc1cc(SCC(=O)c2cc3ccccc3o2)nc2ccccc12`, for which the inhibition result was “inactive”.

As for `COc1ccc(NC(=O)CSc2nc3ccccc3c(=O)n2CCC(=O)N2CCCCC2)cc1`, the inhibition was 10.7% (inactive).

On to `CCN(C(=O)c1cccc(Br)c1)c1ccccc1`, for which the inhibition is 1.28% (inactive).

On to `CCn1c(-c2nonc2NC(=O)c2ccccc2)nc2ccccc21`, for which the inhibition entry is “inactive”.

For the compound `N#CCCn1c(-c2nonc2NC(=O)c2ccccc2Cl)nc2ccccc21`, the inhibition result is “inactive”.

For the compound `CC(=O)Nc1nonc1-c1nc2ccccc2n1CCC(C)C`, the inhibition is 2.19% (inactive).

In the case of `CCC(=O)Nc1nonc1-c1nc2ccccc2n1CC(C)C`, the inhibition is 0.38% (inactive).

With `CCOc1ccccc1Nc1ccnc2cc(Cl)ccc12`, the inhibition is 0.76% (inactive).

For the compound `C=C1CCN([C@@H](Cc2ccccc2)C(=O)NC2CCN(Cc3ccccc3)CC2)S(=O)(=O)c2ccccc21`, the inhibition entry is “inactive”.

In the case of `CCCN1C2CCCC1CC(NC(=O)c1ccc(Br)cc1)C2` (stereo unspecified), the inhibition is 0.23% (inactive).

Take `CCN(CC)S(=O)(=O)c1ccc(Cl)c(C(=O)OCC(=O)c2c(N)n(C)c(=O)n(C)c2=O)c1`: the inhibition is 2.96% (inactive).

`COCCCNC(=O)c1cc(C(=O)Cc2ccccc2)c[nH]1`: the inhibition is 0.38% (inactive).

As to `O=C(CCn1c(=S)oc2ccccc21)Nc1cccc(O)c1`, the inhibition is 1.38% (inactive).

Take `COc1ccc(C2c3[nH]c4ccccc4c3CCN2C(=O)c2cn3ccccc3n2)c(F)c1` (stereo unspecified): the inhibition is 8.94% (inactive).

For the compound `COc1ccc(C2c3[nH]c4ccccc4c3CCN2C(=O)c2ccc(=O)n(C)n2)c(F)c1` (stereo unspecified), the inhibition is 1.1% (inactive).

On to `CCC(CC)c1nc(C(N)=O)c2[nH]c(=O)n(-c3ccc(OC)c(OC)c3)c2n1`, for which the inhibition was 1.45% (inactive).

As to `NNc1nc(-c2ccccc2)cc(-c2ccc(Br)cc2)n1`, the inhibition was 7.9% (inactive).

Consider `CN1OC[C@@H]2CN(C(=O)C(C)(C)C)[C@H](c3cccc(Br)c3)C[C@@H]21`, for which the inhibition entry was “inactive”.

As for `c1ccc2c(-c3cc(C4CCNCC4)[nH]n3)cccc2c1`, the inhibition was 6.53% (inactive).

As for `Clc1ccc(-c2cc(C3CCNCC3)[nH]n2)cc1`, the inhibition was 0.74% (inactive).

With `CC(OC(=O)c1cc(S(=O)(=O)N2CCOCC2)ccc1F)C(=O)NCC1CCCCC1` (stereo unspecified), the inhibition is 0.1% (inactive).

As for `O=C(N/N=C/c1cccnc1)c1ccc(NC(=O)c2ccccc2Cl)cc1`, the inhibition is 1.2% (inactive).

For the compound `O=C(NCCN1CCN(C(=O)c2cccc(OC(F)F)c2)CC1)c1cccc(OC(F)F)c1`, the inhibition is 0.88% (inactive).

Take `O=C(N[C@@H]1CCC(=O)N(CC[C@H](Sc2ccc(Br)cc2)c2ccccc2)CC1)OCc1ccccc1`: the inhibition was 1.21% (inactive).

In the case of `Cc1ccc(-c2csc(NC(=O)/C=C/c3cccs3)n2)cc1C`, the inhibition is 7.86% (inactive).

`O=C(/C=C/c1cccs1)Nc1nc(-c2ccccc2)cs1`: the inhibition was 10.2% (inactive).

As for `COc1ccc(OC)c(/C=N/n2c(COc3ccccc3)n[nH]c2=S)c1`, the inhibition was 1.2% (inactive).

Take `Cc1sc(NC(=S)NC(=O)c2ccco2)c(C#N)c1C`: the inhibition is 0.86% (inactive).

In the case of `Cc1sc(NC(=S)NC(=O)c2ccccc2)c(C#N)c1C`, the inhibition was 1.72% (inactive).

`Cc1cccc(S(=O)(=O)N(C)C[C@H]2OCc3cn(nn3)CCCC(=O)N([C@@H](C)CO)C[C@@H]2C)c1`: the inhibition was 0.62% (inactive).

For the compound `O=S(=O)(c1ccc(F)cc1)N1CCC2(CC1)OCCO2`, the inhibition was 0.49% (inactive).

Turning to `COC(C[C@H](O)C[C@H](O)[C@@H](C)OCc1ccccc1)OC`, the inhibition is 0.19% (inactive).

As to `CCn1c(C)nc2cc(C(=O)OCCC(F)(F)F)ccc21`, the inhibition was 8.24% (inactive).

Turning to `CCn1c(C)nc2cc(C(=O)OC)ccc21`, the inhibition was 0.32% (inactive).

`Cc1cc(C)nc(NS(=O)(=O)c2ccc(NC(=O)c3ccc(N4C(=O)CCC4=O)cc3)cc2)n1`: the inhibition result is “inactive”.

Regarding `Nc1ccn([C@@H]2O[C@H](CO)[C@@H](O)[C@@H]2O)c(=O)n1`, the inhibition entry is “inactive”.

For the compound `Nc1ccn([C@@H]2O[C@H](CO)[C@@H](O)[C@H]2O)c(=O)n1`, the inhibition was 0.98% (inactive).

In the case of `CNC(=S)N(Cc1ccccc1)Cc1cccnc1`, the inhibition was 3.13% (inactive).

Take `CCOC(=O)c1c(NC(=O)CSc2nnc(-c3ccccc3)o2)sc(C(C)=O)c1C`: the inhibition was 2.08% (inactive).
